Outcome data for 40 molecules are collected here from PubChem BioAssay (Tox21).

Inconclusive results are not listed. The source made the active and inactive calls. Calls follow the shape of the dose curve; as a rule, active = well fitted activation curve with a large enough effect in the signal ratio in the repeat runs (not every such curve was filed as active); inconclusive = weak or mixed curves; inactive = flat fitted curve, though single readings scatter; the % refers to the signal ratio.

This test can be described thus: qHTS assay to identify small molecule agonists of the TGF-beta/Smad signaling pathway (AID 1346859). The following applies: SBE-bla HEK293T, TGF-beta/Smad beta-lactamase reporter, 5 h; series mostly up to 76.8 µM. The source says: U.S. Tox21 Program National Center for Advancing Translational Sciences [NCATS] NIH Chemical Genomics Center [NCGC] U.S. Environmental Protection Agency [EPA] National Institutes of Environmental Health Sciences [NIEHS] National Toxicology Program [NTP] U.S. Food and Drug Administration [FDA] Tox21 Assay Overview: Transforming growth factor beta (TGF-beta) superfamily consists of a large number of structurally related dimeric proteins that act as hormones or local mediators in regulating a wide range of biological functions. This superfamily includes TGF-betas themselves, the bone morphogenetic proteins (BMPs) and the activins. These ligands induce oligomerization of serine/threonine receptor kinases and phosphorylate the cytoplasmic signaling molecules of Smad protein family. CellSensor SBE-bla HEK 293T cell line (Life Technologies, Carlsbad, CA), responsive to TGF-beta was used to screen Tox21 10K compound library for identification of agonists/antagonists of the Smad signaling pathway. This cell line contains a beta-lactamase reporter gene under control of the Smad binding element (SBE) stably integrated into HEK 293T cells.
Tox21 Assay Protocol Summary: SBE-bla HEK 293T cells were dispensed at 4,000/well in 6 uL of assay medium into black wall/clear-bottom 1536-well plates using a Multidrop Combi (ThermoFisher Scientific, Waltham, MA) dispenser. After the assay plates were incubated at 37 C and 5% CO2 for an overnight, 23 nL of compounds dissolved in DMSO, positive controls or DMSO only was transferred to the assay plate by a Pintool station (Kalypsys, San Diego, CA). The assay plates were incubated at 37 C and 5% CO2 for 5 hr. One uL of LiveBLAzer B/G FRET substrate (Life Technologies) was added using a Flying Reagent Dispenser (Aurora Discovery, San Diego, CA) and the plates were incubated at room temperature for 2 hr. Fluorescence intensity (405 nm excitation, 460 nm and 530 nm emissions) was measured using an Envision plate reader (PerkinElmer, Shelton, CT).
For `CCOC(=O)c1ccc(N)cc1`, the molecule was called inactive.
For `CC(C)(C#N)c1cc(Cn2cncn2)cc(C(C)(C)C#N)c1` the value was “inactive”; for `O=S(=O)(O)c1ccc(N=Nc2c(O)ccc3cc(S(=O)(=O)O)ccc23)cc1`, “inactive”; for `CC(=O)OCCOC(C)=O`, “inactive”.
Regarding `CCNc1ccccc1`, the call was inactive.
With `O=C1C(c2[nH]c3ccccc3c2O)=Nc2ccccc21` the entry was “inactive”.
Regarding `COC(=O)CCCC(=O)OC`, the molecule was classed as inactive.
On to `Brc1ccc(Br)c(Br)c1`, for which the call was inactive.
With `NCCCCCCN`, the result was inactive.
On to `O=C(OCC1CCC2OC2C1)C1CCC2OC2C1` (stereo not given), for which the molecule was classed as inactive.
For `CCCCOC(=O)c1ccc(N)cc1` the value was “inactive”.
With `COc1ccc(N)c(C)c1` the entry was “inactive”.
Consider `COc1ccc(C)cc1N`, for which the outcome was inactive.
As for `CCCCCCO`, the call was inactive.
Turning to `OCc1cccc(Oc2ccccc2)c1`, the molecule was classed as inactive.
For the molecule `CC(C)CC(=O)CC(C)CC(C)C` (stereo not given), the outcome was inactive.
For `O=C(O)CCCCCCCCC(=O)O` the value was “inactive”; for `C[C@]12CC[C@@H]3c4ccc(O)cc4CC[C@H]3[C@@H]1C[C@@H](O)[C@@H]2O`, “inactive”; for `CC1(C)CC(N)CC(C)(CN)C1` (stereo not given), “inactive”.
With `Nc1nc(N)nc(-c2ccccc2)n1` the entry was “inactive”; with `Nc1ccc(Cl)c(N)c1`, “inactive”.
Consider `CCO[Si](CCCN)(OCC)OCC`, for which the call was inactive.
`CC(=O)OC1CC(C)OC(C)O1` (stereo not given): the molecule was classed as inactive.
Turning to `CC(C)=CCl`, the result was inactive.
For `CC1(C)S[C@@H]2[C@H](NC(=O)COc3ccccc3)C(=O)N2[C@H]1C(=O)O` the value was “inactive”.
As to `CC(CCO)CC(C)(C)C` (stereo not given), the call was inactive.
For `CCNc1cccc(C)c1` the value was “inactive”; for `CC(=O)c1ccc(O)cc1`, “inactive”.
Take `C[Si]1(C)O[Si](C)(C)O[Si](C)(C)O[Si](C)(C)O1`: the molecule was called inactive.
For `CCCCCCCCCCCCCCCCO` the value was “inactive”.
In the case of `CCCCCC(=O)O`, the molecule was called inactive.
Turning to `O=C(O)Cn1c(=O)n(Cc2ccc(Br)cc2F)c(=O)c2ccc(Cl)cc21`, the outcome was inactive.
For `CSc1ccc(Cl)cc1` the value was “inactive”; for `COC(=O)c1cccnc1`, “inactive”; for `CC(=O)OCc1ccccc1`, “inactive”.
With `C=CCCCCCCCCC(=O)O` the entry was “inactive”.
For `CCCCCCCCCCCC(=O)OC` the value was “inactive”; for `OC1C(O)C(O)C(O)C(O)C1O` (stereo not given), “inactive”.
As for `CC(C)c1cccc(C(C)C)c1`, the molecule was classed as inactive.
With `CC1(C)NC(=O)NC1=O`, the call was inactive.
